Results as given in PubChem BioAssay (NCI).
This is part of a sample that, as a whole, favours compounds with a hit. Of some 79,000 tested, about 15% had one in any assay. The source made the active and inactive calls. Rule as the data show it: active = growth inhibition above about 70%; inactive = the rest.

Columns and labels:
[1] = NCI Yeast Anticancer Drug Screen. Data for the rad52 strain (AID 147);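 also: 0% = growth of vehicle-treated control cultures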; details: S. cerevisiae rad52 mutant growth inhibition, stronger effect = higher value
How it was run: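 Inhibition of yeast growth, referenced to vehicle controls, was the measured output for a strain with defective DNA damage repair.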

[2] = NCI Yeast Anticancer Drug Screen. Data for the wt1 strain (AID 149);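 also: 0% = growth of vehicle-treated wt1 cultures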; details: S. cerevisiae wt1 strain (SPY 50644) growth inhibition, stronger effect = higher value
How it was run: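 Compounds are added to wt1 yeast cultures. Growth is then measured. Inhibition is expressed relative to vehicle-treated controls.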

[3] = NCI Yeast Anticancer Drug Screen. Data for the rad50EPP+ strain (AID 151);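 also: 0% = growth of vehicle-treated control cultures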; details: S. cerevisiae rad50 mutant strain, stronger effect = higher value
How it was run: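 Genetically defined yeast (rad50EPP+, DNA damage repair alteration) is grown with compound, and inhibition of growth is expressed relative to vehicle-treated controls.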

[4] = NCI Yeast Anticancer Drug Screen. Data for the mgt1 strain (AID 153); details: S. cerevisiae mgt1 mutant growth inhibition, stronger effect = higher value
How it was run: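 In the mgt1 strain, test compounds were added and growth inhibition was determined relative to vehicle-treated controls.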

[5] = NCI Yeast Anticancer Drug Screen. Data for the rad50 strain (AID 155);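 also: 0% = growth of vehicle-only cultures of the same strain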; details: S. cerevisiae rad50 strain growth inhibition, stronger effect = higher value
How it was run: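 Inhibition values express reduced yeast growth in compound-treated cultures relative to vehicle-treated controls.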

[6] = NCI Yeast Anticancer Drug Screen. Data for the mec2-1 strain (AID 157); details: S. cerevisiae mec2-1 strain, stronger effect = higher value
How it was run: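 Each compound was tested on mec2-1 yeast, a strain altered in DNA damage repair or cell cycle control. Growth inhibition is reported relative to vehicle.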

[7] = NCI Yeast Anticancer Drug Screen. Data for the rad14 strain (AID 159);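 also: 0% = growth of vehicle-treated control cultures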; details: S. cerevisiae rad14 strain growth inhibition, stronger effect = higher value
How it was run: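 A mutant yeast strain defective in DNA damage repair is treated with compound; inhibition of its growth is scored against untreated, vehicle-exposed cultures.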

[8] = NCI Yeast Anticancer Drug Screen. Data for the sgs1 mgt1 strain (AID 161);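 also: 0% = growth of cultures given vehicle only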; details: S. cerevisiae sgs1 mgt1 strain, stronger effect = higher value
How it was run: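 Test agents were incubated with a DNA-repair-mutant yeast strain. Growth was then read and compared against vehicle-treated controls.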

[9] = NCI Yeast Anticancer Drug Screen. Data for the CLN2oe strain (AID 163);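 also: 0% = growth of vehicle-only control cultures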; details: S. cerevisiae CLN2oe strain, stronger effect = higher value
How it was run: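 First, the altered yeast strain was treated with each compound; second, its growth was measured; finally, inhibition was derived by comparison with vehicle controls.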

[10] = NCI Yeast Anticancer Drug Screen. Data for the cln2 rad14 strain (AID 165);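 also: 0% = growth equal to vehicle treated cultures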; details: S. cerevisiae cln2 rad14 strain, stronger effect = higher value
How it was run: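 Test compounds were added to cln2 rad14 yeast cultures; inhibition of growth was then determined by comparison with vehicle treatment.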

[11] = NCI Yeast Anticancer Drug Screen. Data for the bub3 strain (AID 167); details: S. cerevisiae bub3 mutant strain, stronger effect = higher value
How it was run: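 Steps: expose the mutant yeast strain to compound; grow alongside vehicle-treated cultures; measure growth; express inhibition against the vehicle cultures.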

[12] = NCI Yeast Anticancer Drug Screen. Data for the wt2 strain (AID 169);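 also: 0% = growth of vehicle-treated yeast cultures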; details: S. cerevisiae wt2 strain growth inhibition, stronger effect = higher value
How it was run: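 The panel's yeast strains carry defined changes in DNA repair or cell cycle genes. Each strain is grown with compound, and growth loss is scored relative to vehicle.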

[13] = NCI Yeast Anticancer Drug Screen. Data for the mlh1 strain (AID 171);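 also: 0% = growth of vehicle-treated control cultures of the same strain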; details: S. cerevisiae mlh1 strain growth inhibition, stronger effect = higher value
How it was run: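 Inhibition values reflect reduced yeast growth in the presence of compound, referenced to vehicle controls, using a strain chosen for its alteration in DNA repair or cell cycle control.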

[14] = NCI Yeast Anticancer Drug Screen. Data for the sgs1 strain (AID 173);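 also: 0% = growth of vehicle-only control cultures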; details: S. cerevisiae sgs1 mutant, stronger effect = higher value
How it was run: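 Vehicle-treated cultures served as reference for growth inhibition of a yeast strain altered in DNA damage repair or cell cycle control after compound exposure.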

[15] = NCI Yeast Anticancer Drug Screen. Data for the mlh1 rad18 strain (AID 175); details: S. cerevisiae mlh1 rad18 strain growth inhibition, stronger effect = higher value
How it was run: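 Inhibition values reflect reduced growth of mutant yeast versus vehicle-treated controls following compound exposure; the mutations affect DNA damage repair.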

[16] = NCI Yeast Anticancer Drug Screen. Data for the rad18 strain (AID 177); details: S. cerevisiae rad18 mutant growth inhibition, stronger effect = higher value
How it was run: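 Steps: expose repair-mutant yeast to compound; measure growth; express as inhibition relative to vehicle control.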

[17] = at 5.0 µM (retest, dose inferred, filed as 0.5)
[18] = at 50.0 µM (retest, dose inferred, filed as 5.0)

Measured: growth inhibition

COc1cc2c(cc1OC)[C@@H](Nc1ccc(C#N)cc1)C1COC(=O)[C@@H]1C2c1cc(OC)c(O)c(OC)c1 (stereo partly drawn)
active: [1]; at 11.0 µM 81% | [1]; at 33.0 µM 91% | [1]; at 100.0 µM 93% | [2]; at 100.0 µM 79% | [4]; at 100.0 µM 83% | [5]; at 3.7 µM 70% | [5]; [17] 88% | [5]; at 11.0 µM 90% | [5]; at 33.0 µM 93% | [5]; [18] 97% | [5]; at 50.0 µM 88% | [5]; at 100.0 µM 95% | [6]; at 33.0 µM 70% | [6]; [18] 98% | [6]; at 50.0 µM 91.5% | [6]; at 100.0 µM 91% | [7]; at 100.0 µM 81% | [8]; [18] 96% | [8]; at 50.0 µM 88% | [9]; at 100.0 µM 84% | [10]; [18] 91% | [10]; at 50.0 µM 82% | [11]; [18] 95% | [11]; at 50.0 µM 89.2% | [11]; at 100.0 µM 78% | [12]; at 33.0 µM 90% | [12]; at 100.0 µM 93% | [13]; at 100.0 µM 81% | [14]; at 100.0 µM 85% | [15]; [18] 94% | [15]; at 50.0 µM 86.7% | [16]; at 100.0 µM 84%
inactive: [1]; at 1.2 µM 14% | [1]; at 3.7 µM 52% | [2]; at 1.2 µM -34% | [2]; at 3.7 µM -33% | [2]; at 11.0 µM -9% | [2]; at 33.0 µM 6% | [3]; at 1.2 µM -15% | [3]; at 3.7 µM -11% | [3]; at 11.0 µM -1% | [3]; at 33.0 µM 6% | [3]; at 100.0 µM 20% | [4]; at 1.2 µM -17% | [4]; at 3.7 µM -19% | [4]; at 11.0 µM 12% | [4]; at 33.0 µM 20% | [5]; at 1.2 µM 24% | [6]; at 1.2 µM -22% | [6]; at 3.7 µM 5% | [6]; [17] 11% | [6]; at 11.0 µM 15% | [7]; at 1.2 µM -12% | [7]; at 3.7 µM -8% | [7]; at 11.0 µM 0% | [7]; at 33.0 µM 22% | [8]; [17] 17% | [9]; at 1.2 µM -5% | [9]; at 3.7 µM 19% | [9]; at 11.0 µM 11% | [9]; at 33.0 µM 38% | [10]; [17] 7% | [11]; at 1.2 µM -32% | [11]; at 3.7 µM -13% | [11]; [17] -54% | [11]; at 11.0 µM -22% | [11]; at 33.0 µM 15% | [12]; at 1.2 µM 6% | [12]; at 3.7 µM 17% | [12]; at 11.0 µM 46% | [13]; at 1.2 µM -3% | [13]; at 3.7 µM 9% | [13]; at 11.0 µM 16% | [13]; at 33.0 µM 33% | [14]; at 1.2 µM -20% | [14]; at 3.7 µM -14% | [14]; at 11.0 µM -2% | [14]; at 33.0 µM 39% | [15]; [17] 9% | [16]; at 1.2 µM -30% | [16]; at 3.7 µM -8% | [16]; at 11.0 µM -5% | [16]; at 33.0 µM 13%
